The panel holds about 83,000 compounds, 20% with a hit somewhere; the sample as a whole holds those more often.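 Note: values are percent growth. 100 is the growth of untreated cells, values between 100 and 0 indicate rising inhibition; between -100 and 0 indicates cell death.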 Unmarked numbers belong to inactive results. Calls of active or inactive are those of the source. The calls were made as follows: active = growth percent below 10; inactive = the rest.
Legend:
Experiment in all cases: NCI-60 one-dose screen, 48 h (100 = growth as untreated, 0 = no growth, -100 = all killed)
Conditions in all cases: 10 µM unless noted
T-47D breast = test system: T-47D breast
BT-549 breast = test system: BT-549 breast
MDA-MB-435 melanoma = test system: MDA-MB-435 melanoma
SW-620 colon = test system: SW-620 colon
MCF7 breast = test system: MCF7 breast
HCT-116 colon = test system: HCT-116 colon
HCC-2998 colon = test system: HCC-2998 colon
KM12 colon = test system: KM12 colon
MDA-MB-468 breast = test system: MDA-MB-468 breast

| Compound | growth (T-47D breast) | growth (BT-549 breast) | growth (MDA-MB-435 melanoma) | growth (SW-620 colon) | growth (MCF7 breast) | growth (HCT-116 colon) | growth (HCC-2998 colon) | growth (KM12 colon) | growth (MDA-MB-468 breast) |
| --- | --- | --- | --- | --- | --- | --- | --- | --- | --- |
| COc1cc2c(c(OC)c1OC)C(=O)CC(c1cccc(NC(=O)c3cc(NC(=O)[C@H](C)N)ccc3Cl)c1)O2 (stereo partly specified) | 18.5% | -5.64% (active) | 2.82% (active) | 18.5% | 13.8% | 23.4% | 81% | 41.7% | 9.2% (active) |
| Cn1cc(-c2nc(N)nnc2-c2c[nH]c3ccc(Br)cc23)c2cc(Br)cnc21 | 34.6% | -33.4% (active) | -20.8% (active) | 20.8% | 3.81% (active) | -37.1% (active) | 1.16% (active) | 5.44% (active) | 1.62% (active) |
| Nc1nnc(-c2c[nH]c3ncc(Br)cc23)c(-c2c[nH]c3ccc(F)cc23)n1 | 38.2% | 54.4% | 26% | 20.9% | 18.6% | 26% | 45.9% | 30.5% | 13.1% |
| CCOP(=O)(OCCCl)c1nc(-c2ccc(C)cc2)oc1NCc1ccccc1 (stereo unspecified) | 48.1% | 92% | 87.2% | 86.5% | 50.3% | 63.3% | 94.6% | 77.6% | 62.9% |
| COC(OC)C1=C(C)OC(N)=C(C#N)C12C(=O)Nc1ccccc12 (stereo unspecified) | 100% | 123% | 94.8% | 85.5% | 60.7% | 100% | 106% | 95.3% | 85.9% |
| Nc1nc(-c2ccccc2)c(N=Nc2ccc(Cl)cc2[N+](=O)[O-])s1 | 61.2% | 92.6% | 105% | 102% | 60.3% | 97.1% | 102% | 102% | 89.7% |
| CN(C)c1nc(NCCNS(=O)(=O)c2ccc(C3=Nc4c(N)nc(N)nc4NC(c4ccc(C(F)(F)F)cc4)C3)cc2)nc(Nc2ccc(F)cc2)n1 (stereo unspecified) | 9.22% (active) | 19.3% | 9.17% (active) | 11.7% | -28.2% (active) | 2.12% (active) | -32.1% (active) | -4.83% (active) | -46.2% (active) |
| COc1ccc2[nH]cc(-c3cc(N)n4nc(-c5cn(C)c6ccccc56)cc4n3)c2c1 | -73.3% (active) | -75.2% (active) | -81% (active) | -46.1% (active) | -82.2% (active) | -85.9% (active) | -81.3% (active) | -69.9% (active) | -80.1% (active) |
| C#CCOc1cc(N(CC)CC)ccc1C(C(=O)NC(C)(C)C)N(C(=O)C1CCc2cc(F)ccc2O1)c1ccc(F)c(Cl)c1 (stereo unspecified) | 42.3% | 61.9% | 65.7% | 74.3% | 30.5% | 38.2% | 92% | 57.5% | 37.6% |
| Cc1cccc(-c2nc(Nc3ccc(C)c(S(N)(=O)=O)c3)c3ccccc3n2)c1 | 29.1% | 75.6% | 34.9% | 23.7% | 1.69% (active) | 25.3% | -63.7% (active) | -24.8% (active) | 13.4% |
| O=C1CC(Sc2n[nH]c(-c3ccncc3)n2)C(=O)N1c1ccc(Br)cc1 (stereo unspecified) | 94.5% | 122% | 104% | 101% | 99.8% | 105% | 110% | 109% | 99.3% |
| COc1ccc(NC(=O)Cn2c3c(sc2=O)[C@H]2[C@@H](O)[C@@H](O)[C@H](O)[C@@H]2CS3)cc1 | 100% | 110% | 101% | 105% | 93.8% | 103% | 114% | 102% | 107% |
| CC(C)CSc1nc(NCCc2c[nH]c3ccccc23)c(C#N)c(-c2ccc(F)cc2)n1 | 24.6% | 72.1% | 59.1% | 38% | 22.5% | 11.3% | 32.5% | 24% | 54.3% |
| COc1cc2oc(-c3cccc(C(=O)Nc4ccc(Cl)cc4)c3)cc(=O)c2c(OCCNC(=O)[C@H](CCC(=O)OC(C)(C)C)NC(=O)OC(C)(C)C)c1OC | 78.7% | 100% | 100% | 112% | 83% | 95.6% | 118% | 102% | 105% |
